# Records with an inconclusive call do not appear. Some structures have more than one record in an assay (separate samples or runs), and their calls can disagree. Calls of active or inactive are those of the source. How the source made its calls: active means hit-call score of the fitted dose curve at least 0.9, where 1 is the maximum; inconclusive means response in the unintended direction; inactive means score below 0.9.
# Columns and labels:
# [1] = molecular target: Retinoic acid receptor alpha (Homo sapiens) (UniProt P10276); test: NVS_NR_hRAR_Antagonist: NovaScreen (NVS) Nuclear Receptor Binding Assay for human Retinoic Acid Alpha Receptor Antagonism (RAR) (AID 2283358)
# In short: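 Read-out: time-resolved FRET binding signal, 2 h post-dose, cell-free extracted protein. Antagonism scored as signal loss versus DMSO negative control. Primary single-concentration screen at 25 uM in duplicate; concentration series for actives.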
# [2] = molecular target: Norway rat Vesicular Monoamine Transporter (VMAT2), neurotransmitter transporter, Slc18a2 (gene 25549) (UniProt Q01827); test: NVS_TR_rVMAT2: NovaScreen (NVS) Transporter Assay for Norway rat Vesicular Monoamine Transporter (VMAT2), neurotransmitter transporter (AID 2283376);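 further: actives lower the bound radioligand signal below the DMSO level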
# In short: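 Filter-based scintillation counting of radioligand bound to rat forebrain-derived VMAT2 protein, cell-free, 1 h post-dose. Signal loss relative to DMSO control scored; single-concentration duplicate screen (25 uM) followed by concentration-response testing of actives.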
# [3] = molecular target: human Thyroid Receptor Alpha (TRa), THRA (gene 7067) (UniProt P10827); test: NVS_NR_hTRa_Antagonist: NovaScreen (NVS) Nuclear Receptor Binding Assay for human Thyroid Receptor Alpha Antagonism (TRa) (AID 2283362);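 further: activity is loss of signal relative to DMSO baseline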
# In short: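 Extracted protein, cell-free; 1 h incubation after dosing; AlphaLISA chemiluminescence binding readout. DMSO = baseline/neg ctrl; signal loss = activity. Primary: duplicate, 25 uM; secondary: conc. series on actives.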
# [4] = molecular target: rat Androgen Receptor (AR), Ar (gene 24208) (UniProt P15207); test: NVS_NR_rAR: NovaScreen (NVS) Nuclear Receptor Binding Assay for rat Androgen Receptor (AR) (AID 2283366)
# In short: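 Actives from a duplicate single-concentration (25 uM) primary run went on to concentration series. Displacement of radioligand was counted by filtration and scintillation, 18 h post-dose, using prostate extracts from testosterone-pretreated rats, with DMSO as baseline.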
# [5] = molecular target: human Adenosine Transporter (Adot), SLC29A1 (gene 2030) (UniProt Q99808); test: NVS_TR_hAdoT: NovaScreen (NVS) Transporter Assay for human Adenosine Transporter (Adot) (AID 2283368)
# In short: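 Binding displacement on U937 extracted protein, read 1 h post-dose by filtration and scintillation counting. Primary duplicate test at 25 uM, then singleton concentration series with 50 uM top; DMSO baseline.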
# [6] = system: guinea pig Dopamine Transporter (DAT), gene 100714898; test: NVS_TR_gDAT: NovaScreen (NVS) Transporter Assay for guinea pig Dopamine Transporter (DAT) (AID 2283369);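 further: active compounds lower bound radioligand signal relative to DMSO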
# In short: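 Scintillation counts of filter-retained radioligand report binding to guinea pig striatal membranes after 2 h. Activity scored as signal loss relative to DMSO, first at 25 uM in duplicate, then in concentration series to 50 uM.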
# [7] = system: rat Norepinephrine Transporter (NET), gene 83511; test: NVS_TR_rNET: NovaScreen (NVS) Transporter Assay for rat Norepinephrine Transporter (NET) (AID 2283373)
# In short: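 Competitive radioligand displacement at the rat NET using forebrain membrane preparations, 1 h incubation, filter-based scintillation readout. Primary testing in duplicate at a single 25 uM concentration; confirmed actives retested across concentrations.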
# [8] = molecular target: human Serotonin Transporter (SERT), SLC6A4 (gene 6532) (UniProt P31645); test: NVS_TR_hSERT: NovaScreen (NVS) Transporter Assay for human Serotonin Transporter (SERT) (AID 2283372)
# In short: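 Human platelet membrane preparation; displacement of radioligand from serotonin transporter measured after 1 h by filtration and scintillation counting. Single 25 uM duplicate screen, then concentration series for actives, with DMSO as negative baseline.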
# [9] = molecular target: human Dopamine Transporter (DAT), SLC6A3 (gene 6531) (UniProt Q01959); test: NVS_TR_hDAT: NovaScreen (NVS) Transporter Assay for human Dopamine Transporter (DAT) (AID 2283374);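 further: activity means loss of bound radioligand signal relative to DMSO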
# In short: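 hDAT membranes + tritiated/iodinated radioligand, competitive displacement; 1 h; filter scintillation readout. Single conc 25 uM (duplicate), then conc-response for actives. DMSO = negative control.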
# [10] = molecular target: Estrogen receptor beta (Homo sapiens) (UniProt Q92731); test: OT_ER_ERbERb_0480: Odyssey Thera (OT) 8-hour HEK293T Protein-Complementation Assay for Estrogen Receptor-beta/-beta Homodimer (AID 2283357);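 further: active means signal gain over DMSO baseline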
# In short: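 Homodimerization of ER-beta LBD measured by protein-fragment complementation in HEK293T; 8 h dosing; fixed, Draq5 counterstain; fluorescence intensity gain over DMSO baseline, positive fitting direction; laser scanning cytometry.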
# [11] = molecular target: mouse Estrogen Receptor alpha (Era), Esr1 (gene 13982) (UniProt P19785); test: NVS_NR_mERa: NovaScreen (NVS) Nuclear Receptor Binding Assay for mouse Estrogen Receptor alpha (Era) (AID 2283378);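 further: hit means loss of bound radioligand signal relative to DMSO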
# In short: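 Extracted mouse Era incubated with tritiated or iodinated radioligand plus test chemical, 18 h. Bound fraction separated on filters, counted by scintillation. DMSO = negative control/baseline; duplicate single-point at 25 uM, then concentration-response follow-up.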
# [12] = molecular target: Peroxisome proliferator-activated receptor gamma (Homo sapiens) (UniProt P37231); test: NVS_NR_hPPARg: NovaScreen (NVS) Nuclear Receptor Binding Assay for human Peroxisome Proliferator-activated Receptor gamma (PPARg) (AID 2283370)
# In short: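 Chemicals were tested first in duplicate at 25 uM, then in concentration series if active. Binding to cell-free PPARg protein was measured by fluorescence polarization after 2 h, with loss of signal scored against DMSO.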
# [13] = molecular target: Nuclear receptor subfamily 1 group I member 2 (Homo sapiens) (UniProt O75469); test: NVS_NR_hPXR: NovaScreen (NVS) Nuclear Receptor Binding Assay for human Pregnane X Receptor (PXR) (AID 2283365);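 further: a drop in FRET signal versus DMSO baseline means the compound binds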
# In short: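 Human PXR protein, cell-free; compound added, incubated 2 h, TR-FRET read. Signal decrease vs DMSO = binding. Screened 25 uM duplicate, actives re-run as dilution series.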
# [14] = molecular target: human Norepinephrine Transporter (NET), SLC6A2 (gene 6530) (UniProt P23975); test: NVS_TR_hNET: NovaScreen (NVS) Transporter Assay for human Norepinephrine Transporter (NET) (AID 2283377);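 further: cell-free membrane protein extracted from CHO cells expressing human NET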;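 on AC50: displacement of radioligand from human NET seen as loss of scintillation signal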
# In short: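 CHO cell extracts expressing the transporter; tritiated or iodinated tracer displaced competitively; filtration plus scintillation readout at 1 h. Single-point duplicates at 25 uM, concentration series for follow-up; activity = signal drop relative to DMSO.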
# [15] = molecular target: human Peroxisome Proliferator-activated Receptor alpha (PPARa), PPARA (gene 5465) (UniProt Q07869); test: NVS_NR_hPPARa: NovaScreen (NVS) Nuclear Receptor Binding Assay for human Peroxisome Proliferator-activated Receptor alpha (PPARa) (AID 2283359);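 further: activity means loss of TR-FRET signal versus DMSO baseline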
# In short: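 TR-FRET signal measured at 1 h post-dosing; loss-of-signal versus DMSO negative control taken as activity. Extracted gene-protein, cell-free format. Initial single-point duplicates at 25 uM, then concentration-response retests.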
# [16] = molecular target: guinea pig Sigma Receptor, Non-selective Binding, SIGMAR1 (gene 100135589) (UniProt Q60492); test: NVS_OR_gSIGMA_NonSelective: NovaScreen (NVS) Nuclear Receptor Binding Assay for guinea pig Sigma Receptor, Non-selective Binding (AID 2283367)
# In short: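 Membranes from guinea pig brain incubated with radioligand and test chemical for 1 h, then filtered and scintillation-counted. Duplicate primary testing at 25 uM, with concentration-series follow-up for actives.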
# [17] = molecular target: rat Serotonin Transporter (SERT), Slc6a4 (gene 25553) (UniProt P31652); test: NVS_TR_rSERT: NovaScreen (NVS) Transporter Assay for rat Serotonin Transporter (SERT) (AID 2283375)
# In short: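 Filtration-based radiodetection quantified loss of specific radioligand binding in rat forebrain membranes after 1 hour of chemical exposure, relative to DMSO. Chemicals were first tested in duplicate at 25 uM.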
# [18] = molecular target: Glucocorticoid receptor (Homo sapiens) (UniProt P04150); test: NVS_NR_hGR: NovaScreen (NVS) Nuclear Receptor Binding Assay for human Glucocorticoid Receptor (GR) (AID 2283363);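 on AC50: activity is loss of specific radioligand binding signal relative to DMSO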
# In short: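 Filter scintillation readout of tritiated/iodinated radioligand displaced by test chemical; cell-free extracted protein; 16 h. DMSO = negative control/baseline. Duplicate single-point 25 uM screen, then concentration-response on actives.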
# PGR (gene 5241) = PGR (gene 5241) (UniProt P06401); test: NVS_NR_hPR: NovaScreen (NVS) Nuclear Receptor Binding Assay for human Progestron Receptor (PR) (AID 2283360);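 further: active means loss of bound radioligand signal versus DMSO baseline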
# In short: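 Cell-free radioligand binding using receptor protein extracted from T47D cells, read by scintillation counting 18 hours after dosing. Loss of signal relative to DMSO baseline indicates displacement; primary screen single concentration 25 uM in duplicate, actives followed in concentration series.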
# [19] = molecular target: Retinoic acid receptor alpha (Homo sapiens) (UniProt P10276); test: NVS_NR_hRARa_Agonist: NovaScreen (NVS) Nuclear Receptor Binding Assay for human Retinoic Acid Alpha Receptor Agonism (RAR) (AID 2283361)
# In short: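 TR-FRET signal, 2 h post-dosing; cell-free extracted protein; DMSO = baseline, positive fitting direction; 25 uM single-point duplicate, then concentration series for actives.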
# Sequence of Peroxisome proliferator-activated receptor gamma (Homo sapiens) (P37231 whole entry, looked up): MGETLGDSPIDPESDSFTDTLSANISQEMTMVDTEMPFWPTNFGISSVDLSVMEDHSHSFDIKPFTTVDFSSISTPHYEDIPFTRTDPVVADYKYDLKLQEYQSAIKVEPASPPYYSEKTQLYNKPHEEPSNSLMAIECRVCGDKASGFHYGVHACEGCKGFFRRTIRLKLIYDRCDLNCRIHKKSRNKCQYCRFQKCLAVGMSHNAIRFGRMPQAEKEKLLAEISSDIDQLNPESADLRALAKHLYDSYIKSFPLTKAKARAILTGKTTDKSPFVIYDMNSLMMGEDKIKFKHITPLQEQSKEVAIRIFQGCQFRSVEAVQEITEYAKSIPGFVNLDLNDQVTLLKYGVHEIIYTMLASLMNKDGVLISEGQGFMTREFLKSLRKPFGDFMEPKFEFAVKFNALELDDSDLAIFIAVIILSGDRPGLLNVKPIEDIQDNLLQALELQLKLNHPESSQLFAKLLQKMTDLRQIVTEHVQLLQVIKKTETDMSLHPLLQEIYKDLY
# Sequence of human Dopamine Transporter (DAT), SLC6A3 (gene 6531) (Q01959 whole entry, looked up): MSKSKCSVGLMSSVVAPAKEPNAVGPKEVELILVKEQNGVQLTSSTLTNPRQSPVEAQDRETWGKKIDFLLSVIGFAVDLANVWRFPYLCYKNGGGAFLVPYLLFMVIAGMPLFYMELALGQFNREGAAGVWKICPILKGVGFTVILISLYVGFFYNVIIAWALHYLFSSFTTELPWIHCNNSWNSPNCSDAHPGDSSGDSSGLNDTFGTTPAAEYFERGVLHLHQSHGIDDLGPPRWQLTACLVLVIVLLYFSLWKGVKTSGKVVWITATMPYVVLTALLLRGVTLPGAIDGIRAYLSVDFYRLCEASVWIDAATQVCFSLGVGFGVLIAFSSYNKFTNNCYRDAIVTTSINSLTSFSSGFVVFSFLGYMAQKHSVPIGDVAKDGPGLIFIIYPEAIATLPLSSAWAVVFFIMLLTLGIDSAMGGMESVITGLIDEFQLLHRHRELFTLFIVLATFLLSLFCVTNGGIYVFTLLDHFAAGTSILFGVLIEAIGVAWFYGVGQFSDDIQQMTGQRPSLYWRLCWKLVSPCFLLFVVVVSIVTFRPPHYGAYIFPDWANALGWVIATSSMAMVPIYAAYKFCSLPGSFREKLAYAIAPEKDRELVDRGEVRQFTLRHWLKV
# Sequence of human Serotonin Transporter (SERT), SLC6A4 (gene 6532) (P31645 whole entry, looked up): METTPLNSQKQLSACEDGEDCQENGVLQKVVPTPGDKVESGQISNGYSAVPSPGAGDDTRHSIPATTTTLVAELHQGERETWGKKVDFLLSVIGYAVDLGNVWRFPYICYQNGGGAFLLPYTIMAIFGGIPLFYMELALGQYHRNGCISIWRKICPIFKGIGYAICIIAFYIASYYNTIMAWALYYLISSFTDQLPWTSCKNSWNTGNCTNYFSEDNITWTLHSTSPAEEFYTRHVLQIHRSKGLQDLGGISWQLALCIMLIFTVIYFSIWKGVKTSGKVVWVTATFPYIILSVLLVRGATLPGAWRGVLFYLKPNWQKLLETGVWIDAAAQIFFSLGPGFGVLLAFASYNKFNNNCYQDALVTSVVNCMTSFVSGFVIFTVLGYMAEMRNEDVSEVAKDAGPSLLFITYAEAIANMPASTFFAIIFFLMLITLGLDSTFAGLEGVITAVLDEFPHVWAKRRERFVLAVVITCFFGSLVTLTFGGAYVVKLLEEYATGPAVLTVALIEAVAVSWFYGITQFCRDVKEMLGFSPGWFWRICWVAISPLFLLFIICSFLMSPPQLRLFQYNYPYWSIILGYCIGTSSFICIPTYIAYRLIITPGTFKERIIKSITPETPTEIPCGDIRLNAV
# Sequence of human Thyroid Receptor Alpha (TRa), THRA (gene 7067) (P10827 whole entry, looked up): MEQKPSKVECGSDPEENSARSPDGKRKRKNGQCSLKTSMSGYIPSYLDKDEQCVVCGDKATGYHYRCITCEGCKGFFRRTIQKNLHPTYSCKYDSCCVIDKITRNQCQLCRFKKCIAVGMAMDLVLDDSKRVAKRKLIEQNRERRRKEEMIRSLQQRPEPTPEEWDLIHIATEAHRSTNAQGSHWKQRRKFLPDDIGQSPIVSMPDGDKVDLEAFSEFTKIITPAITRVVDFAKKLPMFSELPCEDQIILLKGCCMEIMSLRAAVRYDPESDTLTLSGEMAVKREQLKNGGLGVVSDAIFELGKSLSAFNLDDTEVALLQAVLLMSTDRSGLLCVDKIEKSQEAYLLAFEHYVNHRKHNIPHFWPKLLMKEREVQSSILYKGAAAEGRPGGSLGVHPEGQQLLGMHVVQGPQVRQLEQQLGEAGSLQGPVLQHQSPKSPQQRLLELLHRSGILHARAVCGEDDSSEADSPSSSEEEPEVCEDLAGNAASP
# Sequence of rat Androgen Receptor (AR), Ar (gene 24208) (P15207 whole entry, looked up): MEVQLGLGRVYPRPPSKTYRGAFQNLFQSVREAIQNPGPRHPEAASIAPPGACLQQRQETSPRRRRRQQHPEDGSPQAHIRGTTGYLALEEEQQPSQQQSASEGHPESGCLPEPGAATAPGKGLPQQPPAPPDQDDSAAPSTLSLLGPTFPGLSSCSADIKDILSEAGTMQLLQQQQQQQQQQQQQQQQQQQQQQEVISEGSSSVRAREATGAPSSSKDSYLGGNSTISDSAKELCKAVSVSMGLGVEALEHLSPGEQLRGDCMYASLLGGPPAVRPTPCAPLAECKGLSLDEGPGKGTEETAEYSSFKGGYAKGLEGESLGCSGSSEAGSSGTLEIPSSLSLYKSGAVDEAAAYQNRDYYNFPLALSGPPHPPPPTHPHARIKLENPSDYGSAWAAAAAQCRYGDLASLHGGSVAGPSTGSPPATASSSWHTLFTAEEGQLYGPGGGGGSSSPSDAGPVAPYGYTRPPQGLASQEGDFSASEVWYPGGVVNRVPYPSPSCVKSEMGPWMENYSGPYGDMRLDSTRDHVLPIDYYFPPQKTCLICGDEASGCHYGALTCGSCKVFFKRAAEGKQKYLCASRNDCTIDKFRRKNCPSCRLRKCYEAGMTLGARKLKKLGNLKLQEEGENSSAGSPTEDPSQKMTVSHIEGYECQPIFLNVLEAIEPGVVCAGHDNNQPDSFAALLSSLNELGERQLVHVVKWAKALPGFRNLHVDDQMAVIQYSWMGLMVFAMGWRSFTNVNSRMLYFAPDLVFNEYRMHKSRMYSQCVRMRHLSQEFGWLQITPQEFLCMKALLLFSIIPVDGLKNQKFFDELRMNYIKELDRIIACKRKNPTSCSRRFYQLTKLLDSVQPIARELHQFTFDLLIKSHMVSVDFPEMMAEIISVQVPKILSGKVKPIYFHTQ
# Sequence of mouse Estrogen Receptor alpha (Era), Esr1 (gene 13982) (P19785 whole entry, looked up): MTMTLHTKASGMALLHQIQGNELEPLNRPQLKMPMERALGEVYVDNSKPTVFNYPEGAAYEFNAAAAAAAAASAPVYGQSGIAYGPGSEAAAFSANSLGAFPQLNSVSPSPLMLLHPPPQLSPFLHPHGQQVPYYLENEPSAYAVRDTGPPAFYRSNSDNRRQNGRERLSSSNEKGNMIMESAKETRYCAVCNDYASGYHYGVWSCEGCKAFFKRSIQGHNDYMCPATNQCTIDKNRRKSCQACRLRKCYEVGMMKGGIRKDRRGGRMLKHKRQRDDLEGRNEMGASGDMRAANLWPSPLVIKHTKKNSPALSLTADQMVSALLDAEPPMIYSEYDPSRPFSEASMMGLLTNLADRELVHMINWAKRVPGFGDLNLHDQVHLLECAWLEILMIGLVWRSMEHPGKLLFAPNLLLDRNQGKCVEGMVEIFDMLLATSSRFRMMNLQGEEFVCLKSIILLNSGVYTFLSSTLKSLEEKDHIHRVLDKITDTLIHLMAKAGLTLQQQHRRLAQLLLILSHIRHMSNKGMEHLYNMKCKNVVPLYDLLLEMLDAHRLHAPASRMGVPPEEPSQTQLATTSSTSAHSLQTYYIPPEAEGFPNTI
# Sequence of Norway rat Vesicular Monoamine Transporter (VMAT2), neurotransmitter transporter, Slc18a2 (gene 25549) (Q01827 whole entry, looked up): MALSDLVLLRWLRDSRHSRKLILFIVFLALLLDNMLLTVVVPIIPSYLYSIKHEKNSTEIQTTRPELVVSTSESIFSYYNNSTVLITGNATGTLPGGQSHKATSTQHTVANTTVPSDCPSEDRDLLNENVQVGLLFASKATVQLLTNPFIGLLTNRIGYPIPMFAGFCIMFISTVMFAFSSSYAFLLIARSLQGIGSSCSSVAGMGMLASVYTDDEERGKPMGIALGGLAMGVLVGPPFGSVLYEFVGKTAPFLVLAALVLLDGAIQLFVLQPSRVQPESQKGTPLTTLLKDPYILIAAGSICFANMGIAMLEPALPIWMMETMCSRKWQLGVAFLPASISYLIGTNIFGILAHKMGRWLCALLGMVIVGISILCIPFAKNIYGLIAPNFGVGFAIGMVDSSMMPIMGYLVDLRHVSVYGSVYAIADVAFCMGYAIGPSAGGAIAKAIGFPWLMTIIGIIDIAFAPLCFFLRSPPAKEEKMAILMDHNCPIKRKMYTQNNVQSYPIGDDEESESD
# Sequence of Glucocorticoid receptor (Homo sapiens) (P04150 whole entry, looked up): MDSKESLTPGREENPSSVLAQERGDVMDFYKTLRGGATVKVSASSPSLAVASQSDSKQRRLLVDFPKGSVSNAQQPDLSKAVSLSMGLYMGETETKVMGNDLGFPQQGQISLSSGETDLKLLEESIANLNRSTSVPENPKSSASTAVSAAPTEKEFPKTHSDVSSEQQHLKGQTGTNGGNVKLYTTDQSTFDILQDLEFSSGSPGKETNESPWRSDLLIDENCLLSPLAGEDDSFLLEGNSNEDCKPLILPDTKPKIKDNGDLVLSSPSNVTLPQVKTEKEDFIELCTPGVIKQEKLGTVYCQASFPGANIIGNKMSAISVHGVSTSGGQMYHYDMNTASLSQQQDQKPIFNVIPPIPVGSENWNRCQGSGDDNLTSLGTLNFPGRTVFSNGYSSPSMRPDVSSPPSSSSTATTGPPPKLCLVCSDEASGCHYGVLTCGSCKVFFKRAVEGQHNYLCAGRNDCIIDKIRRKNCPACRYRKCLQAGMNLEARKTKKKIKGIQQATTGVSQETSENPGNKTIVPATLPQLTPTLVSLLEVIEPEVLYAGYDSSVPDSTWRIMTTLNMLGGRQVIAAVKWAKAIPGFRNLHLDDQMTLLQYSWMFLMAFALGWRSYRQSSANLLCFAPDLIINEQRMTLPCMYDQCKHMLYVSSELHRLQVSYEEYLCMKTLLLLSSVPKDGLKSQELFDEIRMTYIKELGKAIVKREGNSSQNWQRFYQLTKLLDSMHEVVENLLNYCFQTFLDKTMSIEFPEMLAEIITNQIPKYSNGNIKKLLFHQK
compound,measurement,setting,value
CC1(C)CN=C(NN=C(/C=C/c2ccc(C(F)(F)F)cc2)/C=C/c2ccc(C(F)(F)F)cc2)NC1,AC50,[1],25 µM (active)
same,AC50,[2],109 nM (active)
CCCCCCCc1ccc(O)cc1,outcome,[3],inactive
same,outcome,[4],inactive
O=P(Oc1ccccc1)(Oc1ccccc1)Oc1ccccc1,outcome,[5],inactive
same,AC50,[6],18.8 µM (active)
CCC(C)(C)c1ccc(O)cc1,AC50,[6],17.3 µM (active)
same,outcome,[7],inactive
ClC1=C(Cl)C2(Cl)C3C(Cl)C(Cl)CC3C1(Cl)C2(Cl)Cl (configuration not stated),outcome,[8],inactive
Nc1ccc2ccccc2c1,AC50,[7],14.9 µM (active)
O=P(OCC(Br)CBr)(OCC(Br)CBr)OCC(Br)CBr (configuration not stated),outcome,[2],inactive
N#C/C=C/c1ccccc1,outcome,[2],inactive
CC(=O)c1ccc(-c2ccccc2)cc1,AC50,[9],10.9 µM (active)
CC(Cl)(Cl)C(=O)O,outcome,[10],inactive
same,outcome,[11],inactive
CCOS(=O)(=O)OCC,outcome,[12],inactive
ClC(Cl)(Cl)c1ccccc1,outcome,[10],inactive
same,outcome,[11],inactive
CO/N=C(/C(=O)OC)c1ccccc1COc1ccccc1C,outcome,[3],inactive
same,outcome,[13],inactive
same,outcome,[11],inactive
O=P1(N(CCCl)CCCl)NCCCO1 (configuration not stated),outcome,[10],inactive
same,outcome,[11],inactive
O=[N+]([O-])c1ccccc1,outcome,[10],inactive
same,outcome,[11],inactive
Cc1ccc2c(c1N)C(=O)c1ccccc1C2=O,AC50,[14],12.2 µM (active)
O=C(O)C(Cl)Cl,outcome,[15],inactive
same,outcome,[16],inactive
same,outcome,[2],inactive
OCC1CO1 (configuration not stated),outcome,[13],inactive
same,outcome,[2],inactive
Oc1ccc(I)cc1,AC50,[17],2.5 µM (active)
same,outcome,[2],inactive
same,AC50,[14],19.8 µM (active)
ClC(Cl)c1ccccc1,outcome,[12],inactive
CCCCN(CCCC)N=O,outcome,[15],inactive
same,outcome,[13],inactive
same,AC50,[16],25 µM (active)
CC(Cc1ccc(OCC(=O)O)cc1)NCC(O)c1csc(C(F)(F)F)n1 (configuration not stated),outcome,[10],inactive
same,outcome,[2],inactive
Clc1ccc(Oc2ccccc2)cc1,outcome,[9],inactive
CCC1(c2ccccc2)C(=O)N=C(O)NC1=O (configuration not stated),outcome,[10],inactive
same,outcome,[14],inactive
O=S(=O)(c1ccc(O)cc1)c1ccc(O)cc1,AC50,[10],31.2 µM (active)
same,outcome,[12],inactive
same,outcome,[11],inactive
c1nc[nH]n1,outcome,[10],inactive
same,outcome,[11],inactive
Oc1ccccc1Br,outcome,[14],inactive
CC(C)Nc1ccc(Nc2ccccc2)cc1,AC50,[18],25 µM (active)
same,AC50,[6],25 µM (active)
same,AC50,[9],1.69 µM (active)
same,AC50,[14],2.93 µM (active)
CSC(C)(C)C=NO,outcome,PGR (gene 5241),inactive
same,outcome,[18],inactive
same,outcome,[6],inactive
same,outcome,[12],inactive
same,outcome,[9],inactive
Cc1ccc(N)cc1N,outcome,[10],inactive
same,outcome,[8],inactive
CC(C)(C)c1ccccc1OP(=O)(Oc1ccccc1)Oc1ccccc1,outcome,PGR (gene 5241),inactive
same,AC50,[9],9.69 µM (active)
CN(C)C(=O)Cl,outcome,[15],inactive
O=[N+]([O-])c1ccc(Cl)c(Cl)c1,AC50,[12],9.12 µM (active)
same,outcome,[9],inactive
same,outcome,[14],inactive
Cc1cccc(N)c1,outcome,[19],inactive
CCOP(=S)(NC(C)C)Oc1ccccc1C(=O)OC(C)C (configuration not stated),outcome,[18],inactive
CC(C)(C)c1ccc(O)cc1,outcome,[6],inactive
same,outcome,[7],inactive
C=CC(=O)OCC(CC)(COC(=O)C=C)COC(=O)C=C,AC50,[18],14 µM (active)
N#Cc1c(-c2ccc(Cl)cc2)[nH]c(C(F)(F)F)c1Br,AC50,[14],16.4 µM (active)
Cc1cc(C)c(C(=O)P(=O)(c2ccccc2)c2ccccc2)c(C)c1,AC50,[9],13.6 µM (active)
same,outcome,[14],inactive
CC(Cl)CN(C)C (configuration not stated),outcome,PGR (gene 5241),inactive
CCCN(CCC)c1c([N+](=O)[O-])cc(C(C)C)cc1[N+](=O)[O-],outcome,[10],inactive
same,outcome,[8],inactive
same,outcome,[11],inactive
Cn1[nH]nnc1=S,outcome,[2],inactive
c1ccc2c(c1)sc1ccccc12,AC50,[18],0.179 µM (active)
same,outcome,[18],inactive
Nc1ccc([N+](=O)[O-])cc1Cl,AC50,[17],0.0449 µM (active)
